Rango complex inh: Rango-importin beta binding inhibition. Rango CFP/YFP FRET sensor + importin beta, 45 min. Potency, µM (series often up to 92.2 µM), without a hit: top-dose inhibition of complex formation. 340,000 tested, 0.031% active. AID 540263; calls by dose curve;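 note: 0% = DMSO wells and 100% = buffer wells lacking importin beta; nearly all actives have a fitted effect of over 15% in size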
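Inhibition scored from the CFP 486 nm/YFP 530 nm FRET ratio 45 min after adding 0.125 microM importin beta to 50 nM Rango biosensor preincubated 5 min with compound (room temperature, PBS with DTT, Tween-20, BSA). No-importin wells as positive control.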
Nrf2 inh: blocks Nrf2 signaling; Potency, µM (doses to about 46 µM), for the others: top-dose activity change, negative = inhibition, actives largely listed as inhibitors; A549 ARE-Fluc reporter, luciferase luminescence, 18-24 h; AID 504444; 360,000 tested, 2.1% active; note: % is set by controls: 0 for no effect and ±100 for the full control effect; nearly all actives have a fitted effect of over 60% in size
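Quantitative HTS in A549 cells stably bearing an antioxidant response element-firefly luciferase construct. Inhibition of Nrf2-driven transcription was scored by luminescence after 18-24 h of compound exposure at 37 °C.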
Nrf2 activator: activators of Nrf2 (ARE) signaling; AID 624171; 410,000 tested, 0.31% active; Potency, µM (highest dose often 46.1 µM), for inactives: at the highest dose activation, most hits filed as activators; AREc32 ARE-luciferase reporter (MCF7-derived line), luminescence, 24 h; note: % of control where 0% means no effect; nearly all actives have a fitted effect of over 65% in size
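Steps: seed AREc32_Fluc cells (1000/well, 5% FBS OPTI-MEM); incubate overnight at 37 deg C; add 23 nL compound; incubate 24 hr; add Steady-Glo; hold 30 min RT; read luminescence.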
A549 tox-1: kills or reduces viability of A549 cells in Nrf2 counter-screen; A549 ARE-Fluc cells, CellTiter-Fluor viability, 18-24 h; Potency, µM (top dose mostly 46 µM), for the others: at the top dose activity change, negative = cytotoxicity, hits mostly inhibitors; 390,000 tested, 0.16% active; AID 504648; note: % is set by controls: 0 for no effect and ±100 for the full control effect
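A549 ARE-Fluc cells in 5% FBS OPTI-MEM, 5000 cells/well, rested 2 h then exposed to compounds in concentration-response for 18-24 h at 37 °C. Viability by CellTiter-Fluor fluorescence (Ex 405/Em 525) after 30 min; luciferase luminescence (BugLite, 15 min, RT) read afterwards.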
Rango release inh: inhibition of RanGTP-driven Rango-importin beta dissociation. O95149+P62826. Biochemical FRET Rango-importin beta, RanGTP-induced dissociation. Potency, µM (highest dose often 46.1 µM), for inactives: at the top dose activity change, negative = inhibition. 340,000 tested, 0.071% active. AID 540253; calls by dose curve; note: % of control where 0% means no effect; nearly all actives have a fitted effect of over 45% in size
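Rango/importin beta premix (0.1/0.25 uM final), PBS + 1 mM DTT + 0.02% Tween-20 + 0.1% BSA; cpd 5 min RT; FRET pre-read; + RanGTP-RCC1 (0.6 uM Ran, 2 mM GTP, 0.2 uM RCC1); 45 min RT; FRET post-read, ex 430, em 486/530 nm.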
FLuc enzyme inh: blocks purified firefly luciferase in Nrf2 counterscreen; shares compounds with Nrf2 inh; Potency, µM (highest dose often 57.5 µM), without a hit: at the highest dose activity change, negative = inhibition, actives largely listed as inhibitors; purified firefly luciferase, luminescence inhibition; 1,400 tested, 4% active; note: % is set by controls: 0 for no effect and ±100 for the full control effect; nearly all actives have a fitted effect of over 65% in size
Target sequence (P08659 whole entry, looked up): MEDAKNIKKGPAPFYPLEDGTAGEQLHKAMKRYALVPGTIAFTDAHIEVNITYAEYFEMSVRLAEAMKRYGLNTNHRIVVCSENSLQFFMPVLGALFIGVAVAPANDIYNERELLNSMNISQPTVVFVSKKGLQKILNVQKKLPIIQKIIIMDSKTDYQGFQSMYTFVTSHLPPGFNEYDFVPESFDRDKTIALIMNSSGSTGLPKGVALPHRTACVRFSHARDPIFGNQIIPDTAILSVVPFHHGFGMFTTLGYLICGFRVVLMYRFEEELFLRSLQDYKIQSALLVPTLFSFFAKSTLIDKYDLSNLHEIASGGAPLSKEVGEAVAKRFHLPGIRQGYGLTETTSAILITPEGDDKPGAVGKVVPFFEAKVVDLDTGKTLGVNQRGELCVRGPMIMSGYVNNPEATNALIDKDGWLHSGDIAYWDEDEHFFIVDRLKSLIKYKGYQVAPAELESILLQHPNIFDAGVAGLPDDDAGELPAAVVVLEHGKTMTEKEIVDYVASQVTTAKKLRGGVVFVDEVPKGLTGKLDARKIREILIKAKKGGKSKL
A549 tox-2: A549 cytotoxicity, Nrf2 inhibitor counterscreen | Potency, µM (series often up to 46.1 µM), for the others: at the highest dose activity change, negative = cytotoxicity, usual class: inhibitors | A549 ARE-Fluc cells, cytotoxicity counterscreen | shares compounds with Nrf2 inh | 1,400 tested, 2% active;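 note: cells exposed to compounds for 18 to 24 hours; % is set by controls: 0 for no effect and ±100 for the full control effect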
ARE-Fluc inh: Nrf2 inhibition confirmed, A549 ARE-luciferase; shares compounds with Nrf2 inh; A549 ARE-firefly luciferase reporter, luminescence; Potency, µM (highest dose often 46.1 µM), inactives show at the highest dose activity change, negative = inhibition, actives largely listed as inhibitors; 1,400 tested, 74% active; note: % is set by controls: 0 for no effect and ±100 for the full control effect; nearly all actives have a fitted effect of over 65% in size
Numbers without * were called inactive; u = inconclusive; x = no result given; ! = not active in a repeat. Shown are actives, neighbours in structure and some others; about 2.3% of the full set was active somewhere. Unless noted, calls come from the whole dose curve; as a rule, active = well fitted curve in the direction sought with a large enough effect; inconclusive = small, poorly fitted or top-dose-only effect, or another doubt; inactive = no such curve, though single readings can be large; an effect the other way counts as inactive or inconclusive. Potency is the fitted concentration of half-maximal effect.

SMILES | Rango complex inh | Nrf2 inh | Nrf2 activator | A549 tox-1 | Rango release inh | FLuc enzyme inh | A549 tox-2 | ARE-Fluc inh
Cc1ccc(NC(=S)NC(=O)c2ccc(F)cc2)cc1S(=O)(=O)Nc1ccccc1Cl | 3% | 7.3µM* | 2% | u | 5% | -10% | -12% | u
CC(=O)C(C)n1c(CN(C)Cc2ccccc2)nc2c1c(=O)n(C)c(=O)n2C (centres undefined) | u | u | 4% | -2% | 1% | x | x | x
COc1ccc(S(=O)(=O)N(C(=O)c2ccncc2)c2ccc3oc(C)c(C(C)=O)c3c2)cc1 | x | 5.8µM* | 0% | 0% | x | -2% | 0% | u
COc1cccc(CNC(=O)CCSCc2ccccc2F)c1 | 1% | -16% | 0% | 1% | -3% | x | x | x
COc1cc2c(-c3ccc(C)cc3)nc3c(c(C)nn3-c3ccccc3)c2cc1OC | x | 12% | 0% | -4% | x | x | x | x
O=C(Nc1ccc(-c2csc(Nc3ccccc3)n2)cc1)c1cccc(C(F)(F)F)c1 | -1% | 9.2µM* | 9% | -6% | 9% | -15% | -25% | 15µM*
Cc1c(C(=O)N2CCN(Cc3ccc4c(c3)OCO4)CC2)sc2ncnc(N3CCN(c4ccccc4)CC3)c12 | -3% | 1.2µM* | 0% | 1% | u | -3% | -22% | 7.3µM*
Cn1c(-c2ccccc2)c[n+]2c1-c1ccccc1C2 | 0% | u | 0% | 7% | 0% | -10% | -9% | 1.6µM*
COc1ccccc1N1C(=O)c2ccccc2C1=O | x | 1% | x | -8% | x | x | x | x
CCOC(=O)C1CCCN(C(=O)Cn2ncc3c(C)n(Cc4ccccc4F)c(C)c3c2=O)C1 (centres undefined) | x | -4% | 1% | 4% | x | x | x | x
O=C(NCC(c1ccco1)N1CCCC1)c1ccc(Cl)c(S(=O)(=O)N2CCc3ccccc32)c1 (centres undefined) | u | 1.3µM* | 7% | 8.2µM* | -14% | -14% | -29% | x
CCCCC(=O)OCC(=O)N1N=C(c2c[nH]c3ccccc23)C(O)C1c1ccc(OC)cc1 (centres undefined) | 0% | u | 4% | u | 17% | x | x | x
Cc1cc2c(Nc3cccc(O)c3)ncnc2s1 | -1% | 2% | 5% | 2% | 1% | x | x | x
Cc1c(C(=O)N2CCOCC2)oc2ccc(S(=O)(=O)N3CCCC3)cc12 | 3% | -13% | 1% | -1% | 6% | x | x | x
COc1ccc(OC)c(C2CC(=O)c3c([nH]c(C(=O)OCc4ccc(C)cc4)c3C)C2)c1 (centres undefined) | x | -2% | -1% | -3% | x | x | x | x
CCOC(=O)c1c(S(=O)(=O)N2CCCC(C(=O)Nc3cccc(Cl)c3)C2)c(C)n(C)c1C (centres undefined) | x | x | 6% | -9% | x | x | x | x
Cc1ccc(CCNc2ncnc3onc(C)c23)cc1 | x | 9.2µM* | 5% | -1% | x | u | 0% | 5.8µM*
Cc1ccc(NC(=O)CN2C(=O)c3cccnc3Sc3ccccc32)cc1C | x | u | 9% | 9% | x | u | 1% | 62%
Cc1ccc(-n2c(-c3ccccc3)c[n+]3c2CCC3)cc1 | -1% | 5.8µM* | 0% | u | -6% | 0% | -6% | 6.5µM*
Cc1ccc(NC(=O)Nc2ccc3c(c2)N(C)C(=O)CS3)cc1C | 1% | u | -1% | -11% | -7% | x | x | x
CC(C)Oc1ccc(C(=O)N(Cc2ccco2)c2ccccn2)cc1 | x | u | 4% | -1% | x | x | x | x
COc1ccc(C(=O)Nc2ccc(Cl)c(S(=O)(=O)Nc3ccccc3OC)c2)cc1 | -1% | 7.3µM* | 0% | -12% | 1% | u | -10% | 9.2µM*
CCCCCc1ccc(CC(=O)Nn2c(C)nc3ccccc3c2=O)cc1 | -3% | u | 0% | -5% | 1% | x | x | x
CCC1CCCCN1C(=O)COC(=O)c1cc(=O)[nH]c2ccccc12 (centres undefined) | -2% | -3% | 0% | -16% | -7% | x | x | x
CCOC(=O)c1sc(NC(=O)c2cccc(S(=O)(=O)N3CCc4ccccc43)c2)c(C#N)c1C | -12% | 5.8µM* | 0% | u | 0% | -18% | u | 2.9µM*
SMILES | Rango complex inh | Nrf2 inh | Nrf2 activator | A549 tox-1 | Rango release inh | FLuc enzyme inh | A549 tox-2 | ARE-Fluc inh
CCC(=O)NC(c1ccc(OC)c(OC)c1)c1cc(Cl)c2cccnc2c1O (centres undefined) | 1% | 5.8µM* | 1% | u | -6% | 1% | -20% | 6.5µM*
Cc1ccc(N(CC2=NCCN2)c2cccc(O)c2)cc1 | 0% | 7.3µM*! | 0% | u | -9% | -1% | -7% | 10µM*
Cc1ccc(C(=O)Nc2sc3c(c2C(=O)O)CCC(C)C3)o1 (centres undefined) | 4% | 5.8µM* | 5% | -22% | 28% | 2.4µM* | -27% | 5.2µM*
O=C(CSc1nnc(CNC(=O)c2ccco2)o1)Nc1ccccc1F | -2% | 1% | 0% | 3% | -1% | x | x | x
CN(C)c1nc(-c2ccccn2)nnc1-c1ccccc1 | 0% | u | -1% | u | -1% | -2% | -13% | 12µM*
Cc1noc2ncnc(N3CCN(c4cccc(C(F)(F)F)c4)CC3)c12 | x | 8.2µM* | -1% | -1% | x | 2% | -5% | 8.2µM*
Cc1cc(/C=C2/SC(=S)N(c3ccc([N+](=O)[O-])cc3)C2=O)c(C)n1-c1cccnc1 | -6% | 6.5µM* | 3% | u | -11% | -18% | -23% | x
CC(C)(C)c1nc(N2CCN(C(=O)c3ccco3)CC2)c2nnn(Cc3ccccc3)c2n1 | 2% | 8.2µM* | 0% | u | -11% | 1% | u | 1.3µM*
COc1ccc(NC(=O)CN(C)C(=O)c2cccc(S(=O)(=O)N3CCN(c4ccc(F)cc4)CC3)c2)cc1 | 0% | 5.8µM* | 0% | u | 0% | 3% | -10% | 18µM*

Assay outcomes deposited in PubChem BioAssay by National Center for Advancing Translational Sciences (NCATS).
